# Dicer processing – inhibitors of Dicer pre-microRNA processing, primary screen, biochemical, cat-ELCCA, chemiluminescence; z-score at 25 µM; actives 6% (n = 47,000); Endoribonuclease Dicer (Homo sapiens), Q9UPY3; cat-ELCCA pre-miR-21 Dicer processing; hits give high values; in the data active = z-score above about 3, passing the limit was not always enough;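 also: higher signal means more uncleaved substrate so more Dicer inhibition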
# A number is an active result; . = inactive. The entries come from a sample that favours hits as a whole.
SMILES,Dicer processing
Cc1cc(N)n2nc(C)c(-c3ccc(Cl)cc3)c2n1,.
COc1ccc(O)c(C2=NN3C(C2)c2cc(Br)ccc2OC3c2cccnc2)c1 (stereo not given),.
Cc1ccc(CSC2=NCC(C)N2)cc1 (stereo not given),3.2
CC(C)C(NC(=O)OCC1c2ccccc2-c2ccccc21)C(=O)O (stereo not given),.
Cc1ccc(N2OC3C(=O)NC(=O)C3C2c2ccc(Cl)cc2)cc1 (stereo not given),.
O=C(NCc1ccc(C(F)(F)F)cc1)c1cc2ccc3ccccc3c2s1,.
CN(C)c1ccc(C=C2C(=O)N(c3ccccc3)C(=O)N(c3ccccc3)C2=O)cc1,.
Cc1c(CS(=O)(=O)c2ccccc2)c(=O)n(-c2ccccc2)n1C,.
Cc1cc(Oc2ccnc3cc(Cl)ccc23)cc(C)c1Cl,.
CC(C)(C)C(=O)NC(=O)Nc1cc(C(F)(F)F)cc(C(F)(F)F)c1,.
C=CCNc1nc2c(c(=O)[nH]c(=O)n2C)n1CC,3.2
CC(C)c1ccc2oc(-c3ccc(N)cc3)nc2c1,.
CCOC(=O)CC1=Nc2ccccc2NC(=O)C1,.
Cc1ccc2oc3c(c(=O)c2c1)C(c1ccccc1F)N(c1ccccn1)C3=O (stereo not given),3.3
Cc1cc(C)c(-n2nnnc2SCc2c(F)cccc2Cl)c(C)c1,.
COc1ccc(Sc2ccc(C)cc2)c([N+](=O)[O-])c1,.
CNC(=S)NNC(=O)c1sc2nc(C)cc(C)c2c1N,4.6
CSc1c(C#N)c(-c2ccc(Cl)cc2)nn1C,.
CSc1nc(COc2ccccc2Cl)nc(N)c1C#N,.
C=CC[n+]1ccccc1/C=C1\Sc2ccccc2N1CC,.
O=C(Nc1cccc(Cl)c1)c1nn2c(C(F)(F)F)cc(-c3ccco3)nc2c1Cl,4
C=CCOC(=O)C1=C(C)NC2=C(C(=O)CC(C)(C)C2)C1c1ccc(OC(C)=O)cc1 (stereo not given),.
CCOc1ccc(C2C3=C(CC(C)(C)CC3=O)Nc3nc(N)[nH]c(=O)c32)cc1 (stereo not given),.
CCOC(=O)/C(C#N)=C/c1csc([N+](=O)[O-])c1,3.1
Cc1ccnc(SCn2c(=S)sc3ccccc32)n1,.
SMILES,Dicer processing
Cc1ccc(CNCc2ccncc2)s1,.
COC(=O)c1ccc(N2CCc3cc4ccc(C)cc4nc32)cc1,3.05
CCCCCCCSc1nnc(-c2ccccc2N)c(=O)[nH]1,.
CC1(CO)CSC(Nc2ccc(F)cc2)=N1 (stereo not given),.
CCC(C)C(=O)Nc1ncc2c(n1)CC(c1ccc(C(C)C)cc1)CC2=O (stereo not given),.
CN(C)c1ccc(-c2nnc3n2N=C(c2ccc(Br)cc2)CS3)cc1,.
CCOC(=O)c1cnn(-c2ccc(N)cc2)c1C(F)(F)F,.
COc1cc(C2Nc3ccccc3-c3cc(C)nn32)ccc1O (stereo not given),.
CCOC(=O)CNC(=O)/C=C/c1cc(Br)c(OC)c(OC)c1,.
O=C(O)C12C3CCC4C5C3C1C5(C(=O)O)C42 (stereo not given),.
Cc1cc2c(c(Sc3ccc(Cl)cc3)n1)C(=O)N(SC(Cl)(Cl)Cl)C2=O,.
CCOC(=O)/C(=C/c1ccc(Cl)cc1)[N+](=O)[O-],.
O=C(O)C1CC(=O)N(Cc2ccco2)C1 (stereo not given),.
CCOC(=O)c1cn2nc(Oc3ccc(CC(C)=O)cc3)ccc2n1,.
O=[N+]([O-])c1ccc(NCc2ccc(Cl)c(Cl)c2)nc1,.
CC1=C(C(=O)Nc2ccccc2)C(c2cccs2)C(C#N)=C(SCC(N)=O)N1 (stereo not given),.
CC(=O)c1sc(N2CCOCC2)nc1C,.
Cc1ccc(C2CC(C(F)(F)F)n3ncc(C(=O)N4CCCCC4)c3N2)cc1 (stereo not given),3.01
O=C(O)CCC(=O)N1N=C2/C(=C/c3ccc(F)cc3)CCCC2C1c1ccc(F)cc1 (stereo not given),.
CCOCCOC(=O)C1=C(C)NC2=C(C(=O)CCC2)C1c1ccc(C(=O)OC)cc1 (stereo not given),4.8
COCCOC(=O)C1=C(C)NC2=C(C(=O)CCC2)C1c1cccc2ccccc12 (stereo not given),.
Cc1ccc(-c2cc(NC3=CC(=O)CC(C)(C)C3)n[nH]2)cc1,3.71
Cn1nnnc1SCCNCc1cccc(OCc2ccccc2Cl)c1,.
CCCN1CN=C(Nc2nc(C)c3ccc(C)cc3n2)NC1,.
N#Cc1cccnc1NNC(=O)Nc1cccc2ccccc12,.
Cc1c(NC(=O)CSc2nnc3c4ccccc4n(C)c3n2)c(=O)n(-c2ccccc2)n1C,3.23
Clc1ccc(-c2nnc3sc(-c4cccs4)nn23)cc1,.
Cc1ccc(F)cc1NC(=O)N1CCN(c2cccc3nc(C(F)(F)F)ccc23)CC1,.
CN1CCN(C(=O)CCC(=O)O)CC1,.
